Results on eleven compounds are retold here after PubChem BioAssay (NCI).

This is part of a sample that, as a whole, favours compounds with a hit. Of some 83,000 tested, about 20% had one in any assay.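 Note: values are percent growth. 100 is the growth of untreated cells, values between 100 and 0 indicate rising inhibition; between -100 and 0 indicates cell death.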 Unmarked numbers belong to inactive results. The source made the active and inactive calls. The calls were made as follows: active = growth percent below 10; inactive = the rest.

Common to all, as to assay: NCI-60 one-dose screen, 48 h (100 = growth as untreated, 0 = no growth, -100 = all killed)
Settings in all cases: 10 µM unless noted

Assay [1] has as its system NCI-H23 lung.
Assay [2] concerns NCI-H226 lung.
Assay [3] concerns NCI-H322M lung.
Assay [4] concerns HOP-62 NSCLC.
Assay [5] has as its system NCI-H460 lung.
The subject of assay [6] is HOP-92 NSCLC.
Assay [7] has as its system NCI-H522 lung.
Assay [8] concerns A549/ATCC NSCLC.
In assay [9] the test system is 786-0 renal.
Assay [10] deals with COLO 205 colon.

As to `Cc1cccc(C[C@H](NC(=O)Nc2ccc(Cl)cc2F)C(=O)N[C@@H]2C(=O)N3C[C@H](O)C[C@H]3C(=O)N3CCCC[C@H]3C(=O)N[C@@H](C)C(=O)N3C[C@H](C)C[C@H]3C(=O)O[C@H]2C)c1`, the growth in assay [1] is 25.7%; in assay [2], 20.9%; in assay [3], 34%; in [4], 24%; in assay [5], 2.42% (active); in assay [6] it was -7.02% (active). For the same compound, the growth in assay [7] was 14.7%; in assay [8], 17.9%; in assay [9], 11%; in assay [10], -30.9% (active).
For the compound `COc1cc2c(cc1OC(C)=O)C(=O)CCCC2`, the growth in [1] is 93.6%; in [2], 98.1%; in [3] it was 89.9%; in assay [4], 75.4%; in assay [5] it was 105%; in assay [6], 79%. In addition, the growth was 78% in [7], 85.8% in assay [8], 86.9% in [9] and 135% in assay [10].
On to `CC1(C)S[C@@H]2[C@H](NC(=O)[C@H](C(=O)O)c3cccs3)C(=O)N2[C@H]1C(=O)O`, for which the growth in assay [1] was 102%; in assay [2] it was 105%; in [3], 108%; in assay [4], 105%; in [5], 113%; in [6], 122%. For the same compound, the growth was 75.8% in [7], 102% in [8], 97.1% in assay [9] and 111% in assay [10].
`CCCCCn1c(C)cc(/C=C\c2ccc3cc(C)ccc3[n+]2C)c1C`: the growth in assay [1] is 3.14% (active); in assay [2] it was -58.4% (active); in assay [3] it was 30.3%; in [4] it was -58.9% (active); in assay [5], -75.1% (active); in assay [6], -64% (active). In addition, the growth is -36.7% (active) in assay [7], -84.5% (active) in assay [8], -76.7% (active) in assay [9] and -92.5% (active) in [10].
As for `CC(C)=CC/C=C(/C)[C@H]1CC[C@]2(C)[C@@H]1CC[C@@H]1[C@@]3(C)CCC(=O)NC(C)(C)[C@@H]3CC[C@]12C`, the growth in [1] was 13.6% [100 µM]; in assay [2] it was -1.12% [100 µM] (active); in [3], 36.1% [100 µM]; in assay [4], 14.3% [100 µM]; in [5], -16.7% [100 µM] (active); in [6], -6.9% [100 µM] (active). In addition, the growth in [7] is -58% [100 µM] (active); in assay [8], 15.3% [100 µM]; in assay [9], -33% [100 µM] (active); in [10], -0.368% [100 µM] (active).
As to `O=c1[nH]c2cc(Cl)c(Cl)cc2n2cc3ncccc3c12`, the growth in assay [1] is 90.6%; in assay [2] it was 89.2%; in assay [3], 97.9%; in assay [4], 80.6%; in assay [5] it was 62.8%; in assay [6], 87.3%. The growth was 43.8% in assay [7], 91.2% in assay [8], 92.2% in assay [9] and 90.4% in assay [10].
Consider `C=C(C)[C@@H]1CC[C@]2(C)[C@H](CC[C@@H]3[C@@H]([C@@](C)(O)CCC=C(C)C)CC[C@]32C)[C@@]1(C)CCC(=O)N1CCN(C)CC1`, for which the growth in [1] is -72% [100 µM] (active); in [2], -72% [100 µM] (active); in assay [3], -97.5% [100 µM] (active); in assay [4] it was -93% [100 µM] (active); in assay [5] it was -82.2% [100 µM] (active); in [6], -89.9% [100 µM] (active). For the same compound, the growth in [7] is -81.1% [100 µM] (active); in [8], 0.566% [100 µM] (active); in assay [9] it was -92.7% [100 µM] (active); in [10] it was -80.8% [100 µM] (active).
For the compound `CC(C)=CC/C=C(/C)[C@H]1CC[C@]2(C)[C@@H]1CC[C@@H]1[C@@]3(C)CC/C(=N/O)C(C)(C)[C@@H]3CC[C@]12C`, the growth was 47.5% [100 µM] in assay [1]; 59.7% [100 µM] in assay [2]; 77.3% [100 µM] in [3]; 74.2% [100 µM] in [4]; 40.5% [100 µM] in [5]; 53.1% [100 µM] in [6]. Also, the growth in [7] is 21.3% [100 µM]; in assay [8], 54.9% [100 µM]; in [9], 58.7% [100 µM]; in assay [10], 65.8% [100 µM].
For the compound `CC1(C)CC[C@]2(C(N)=O)CC[C@]3(C)C(=CC[C@@H]4[C@@]5(C)C/C(=C/c6ccncc6)C(=O)C(C)(C)[C@@H]5CC[C@]43C)[C@@H]2C1`, the growth in assay [1] was -34.4% [100 µM] (active); in [2] it was -48.3% [100 µM] (active); in assay [3], -100% [100 µM] (active); in [4] it was -63.3% [100 µM] (active); in [5], -48.9% [100 µM] (active); in [6] it was -64.7% [100 µM] (active). Moreover, the growth is -67.4% [100 µM] (active) in [7], -54.2% [100 µM] (active) in [8], -41.2% [100 µM] (active) in assay [9] and -55.3% [100 µM] (active) in [10].
Take `CC1(C)CC[C@]2(C(=O)OC(=O)[C@]34CCC(C)(C)C[C@@H]3C3=CC[C@@H]5[C@@]6(C)CCC(=O)C(C)(C)[C@@H]6CC[C@@]5(C)[C@]3(C)CC4)CC[C@]3(C)C(=CC[C@@H]4[C@@]5(C)CCC(=O)C(C)(C)[C@@H]5CC[C@]43C)[C@H]2C1`: the growth was 58.9% [100 µM] in [1]; 68.1% [100 µM] in [2]; 86.9% [100 µM] in assay [3]; 74.7% [100 µM] in assay [4]; 58.3% [100 µM] in [5]; 45.6% [100 µM] in assay [6]. In addition, the growth in assay [7] is 56.2% [100 µM]; in assay [8] it was 76.5% [100 µM]; in assay [9], 64.1% [100 µM]; in [10], 88.6% [100 µM].
Consider `C=C(C)[C@@H]1CC[C@]2(COC(=O)c3ccccc3C(=O)O)CC[C@]3(C)[C@H](CC[C@@H]4[C@@]5(C)CC[C@H](OC(=O)c6ccccc6C(=O)O)C(C)(C)[C@@H]5CC[C@]43C)[C@@H]12`, for which the growth in assay [1] was 6.7% [100 µM] (active); in [2] it was 25.9% [100 µM]; in assay [3] it was 30.7% [100 µM]; in assay [4], 3.17% [100 µM] (active); in assay [5] it was 19.7% [100 µM]; in assay [6] it was -22.3% [100 µM] (active). In addition, the growth in assay [7] is 46.8% [100 µM]; in assay [8], 51.3% [100 µM]; in [9], 1.64% [100 µM] (active); in [10], 99.3% [100 µM].
